The results in this text go back to the supplement of paper PMC7366291.

Holding throughout (conditions): 25 µM; exposure: 24-48 hpf
In experiment [1] the test system is Danio rerio Tg(wt1b:EGFP) embryo, pronephros. Briefly: glomerular separation, fold change vs DMSO control; higher = glomeruli further apart (abnormal). Put shortly: (§1)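 Dechorionated Tg(wt1b:EGFP) zebrafish embryos were exposed to 25 μM compound in 0.5% DMSO, HEPES-buffered E3 with 0.003% PTU, from 24 to 48 hpf at 28.5°C. Pronephroi were imaged dorsally in agarose-filled 96-well plates (470 nm, 10 z-slices). On maximum projections, 16 reference points were set manually in Fiji and a macro computed distances and angles. Values more than 2 SD from the feature mean were excluded. Each feature is a fold change relative to the mean of same-day DMSO controls.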

Experiment [2] shares this test system. Nature of the experiment: glomerular width (mean of left and right), fold change vs DMSO control; higher = wider glomerulus. The procedure, abridged: as §1
For experiment [3] the test system is unchanged. Briefly: fraction of imaged embryos annotated as normal kidney; higher = less nephrotoxic; extreme values may be limits of the assay. The procedure, abridged:
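The read-out is the proportion of embryos in each treatment manually annotated as normal-kidney. Exposure ran from 24 to 48 hpf at 28.5°C in 12-well plates, using dechorionated Tg(wt1b:EGFP) zebrafish embryos in 5 mM HEPES-buffered E3 with 0.003% PTU, 0.5% DMSO and 25 μM compound. For imaging, larvae were anaesthetised with tricaine, positioned dorsally in agarose-filled 96-well plates and captured by widefield fluorescence (470 nm, 10 z-slices), with scoring done on maximum projections.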

For experiment [4] the test system is unchanged. Nature of the experiment: pronephric angle neck segment to proximal convoluted tubule (mean of left and right), fold change vs DMSO control; higher = larger pronephric angle. Put shortly:
as §1

Counter-ions that a name gives are not always drawn. ± gives the standard deviation or the standard deviation of the averaged measurements.

The compound `CC(=O)OCC(CCn1cnc2cnc(N)nc21)COC(C)=O` [Famciclovir] returned a glomerular separation in experiment [1] of 0.793 ± 0.23. Besides, the glomerular width in experiment [2] was 1.06 ± 0.048. In addition, in experiment [3], the “fraction of imaged embryos annotated as normal kidney” value (“fraction of imaged embryos annotated” for short) worked out at 1. Moreover, in experiment [4], the “pronephric angle neck segment” value amounted to 0.9775 ± 0.004.

`COCCOC(=O)C1=C(C)NC(C)=C(C(=O)OC(C)C)C1c1cccc([N+](=O)[O-])c1` (stereo unspecified) [Nimodipine] yielded a glomerular separation in experiment [1] of 1.64 ± 1.1. The glomerular width in experiment [2] came to 0.786 ± 0.066. Also, in experiment [3], the “fraction of imaged embryos annotated” value came out at 0.5. In addition, in experiment [4], the “pronephric angle neck segment” value worked out at 0.954 ± 0.049.

The compound `C=C1C[C@H]2[C@@H]3C=C(C)C4=CC(=O)CC[C@]4(C)[C@H]3CC[C@]2(C)[C@@]1(OC(C)=O)C(C)=O` [Melengestrol acetate] displayed a glomerular separation in experiment [1] of 0.846 ± 0.24. Besides, the glomerular width in experiment [2] amounted to 1.07 ± 0.039. The “fraction of imaged embryos annotated” value in experiment [3] amounted to 0.917. Besides, the “pronephric angle neck segment” value in experiment [4] was found to be 1.02 ± 0.066.

With `O=C1Cc2cc(CCN3CCN(c4nsc5ccccc45)CC3)c(Cl)cc2N1` [Ziprasidone  Hydrochloride], the glomerular separation in experiment [1] amounted to 1.5 ± 0.53. In experiment [2], the glomerular width came to 1.03 ± 0.025. Besides, in experiment [3], the “fraction of imaged embryos annotated” value came out at 0.833. The “pronephric angle neck segment” value in experiment [4] amounted to 1.05 ± 0.04.

As for `CCOc1ccccc1OC(c1ccccc1)C1CNCCO1` (stereo unspecified) [Reboxetine mesylate], the glomerular separation in experiment [1] was determined as 1.16 ± 0.43. Further, in experiment [2], the glomerular width stood at 1 ± 0.077. Moreover, the “fraction of imaged embryos annotated” value in experiment [3] amounted to 0.909. Besides, the “pronephric angle neck segment” value in experiment [4] came out at 0.99 ± 0.0046.

In experiment [1], `CC(C)(C)NC[C@H](O)c1ccc(O)c(CO)c1` [Levalbuterol hydrochloride] had a glomerular separation of 0.811 ± 0.27. The compound also yielded a glomerular width in experiment [2] of 1.07 ± 0.031. In addition, in experiment [3], the “fraction of imaged embryos annotated” value is 0.917. In experiment [4], the “pronephric angle neck segment” value was found to be 0.998 ± 0.031.

In experiment [1], `CC1=C(C(=O)O)N2C(=O)[C@@H](NC(=O)[C@H](N)c3ccc(O)cc3)[C@H]2SC1` [Cefadroxil] showed a glomerular separation of 1.23 ± 0.49. Besides, the glomerular width in experiment [2] came to 1.08 ± 0.042. Further, the “fraction of imaged embryos annotated” value in experiment [3] worked out at 0.833. Also, the “pronephric angle neck segment” value in experiment [4] turned out to be 0.923 ± 0.049.

In experiment [1], `COc1ccc2cc(CCC(C)=O)ccc2c1` [Nabumetone] showed a glomerular separation of 1.26 ± 0.44. In addition, the glomerular width in experiment [2] is 1 ± 0.011. Moreover, the “fraction of imaged embryos annotated” value in experiment [3] was determined as 0.75. Moreover, the “pronephric angle neck segment” value in experiment [4] is 1.06 ± 0.038.

The compound `CCN[C@H]1CN(CCCOC)S(=O)(=O)c2sc(S(N)(=O)=O)cc21` [Brinzolamide] registered a glomerular separation in experiment [1] of 1.47 ± 0.71. The glomerular width in experiment [2] turned out to be 1.053 ± 0.0011. In addition, the “fraction of imaged embryos annotated” value in experiment [3] is 0.5. Also, the “pronephric angle neck segment” value in experiment [4] was 1.1 ± 0.069.

In the case of `Nc1ccn([C@@H]2O[C@H](CO)[C@@H](O)C2(F)F)c(=O)n1` [Gemcitabine], the glomerular separation in experiment [1] came out at 0.851 ± 0.34. The glomerular width in experiment [2] came out at 0.99 ± 0.053. Besides, the “fraction of imaged embryos annotated” value in experiment [3] was 0.917. Moreover, the “pronephric angle neck segment” value in experiment [4] stood at 1.03 ± 0.039.

Compound `Cc1c(N(C)CS(=O)(=O)O)c(=O)n(-c2ccccc2)n1C` [Dipyrone] showed a glomerular separation in experiment [1] of 0.952 ± 0.36. This compound returned a glomerular width in experiment [2] of 0.936 ± 0.012. For the same compound, in experiment [3], the “fraction of imaged embryos annotated” value was found to be 0.917. Besides, the “pronephric angle neck segment” value in experiment [4] came to 0.993 ± 0.021.

For the compound `CN[C@H]1CC[C@@H](c2ccc(Cl)c(Cl)c2)c2ccccc21` [Sertraline], in experiment [1], the glomerular separation turned out to be 0.914 ± 0.35. This compound also gave a glomerular width in experiment [2] of 0.973 ± 0.035. Also, in experiment [3], the “fraction of imaged embryos annotated” value turned out to be 0.917. Also, the “pronephric angle neck segment” value in experiment [4] amounted to 0.969 ± 0.045.

Consider `CCCCC1C(=O)N(c2ccccc2)N(c2ccc(O)cc2)C1=O` (stereo unspecified) [Oxyphenbutazone], for which the glomerular separation in experiment [1] is 1.27 ± 0.44. The compound further returned a glomerular width in experiment [2] of 0.983 ± 0.027. Also, the “fraction of imaged embryos annotated” value in experiment [3] turned out to be 1. In addition, the “pronephric angle neck segment” value in experiment [4] is 0.998 ± 0.06.

Take `CCn1cc(C(=O)O)c(=O)c2cnc(N3CCCC3)nc21` [Piromidic acid]: in experiment [1], the glomerular separation was 0.725 ± 0.31. Also, the glomerular width in experiment [2] was determined as 0.909 ± 0.021. Moreover, the “fraction of imaged embryos annotated” value in experiment [3] worked out at 0.9. For the same compound, the “pronephric angle neck segment” value in experiment [4] came out at 1 ± 0.008.

Take `N=C(N)N1CCc2ccccc2C1` [Debrisoquin sulfate]: the glomerular separation in experiment [1] came to 1.02 ± 0.24. This compound returned a glomerular width in experiment [2] of 0.9804 ± 0.0064. Further, the “fraction of imaged embryos annotated” value in experiment [3] was determined as 0.667. The “pronephric angle neck segment” value in experiment [4] was 1.01 ± 0.01.

In experiment [1], `COC1=CC(=O)C[C@@H](C)[C@]12Oc1c(Cl)c(OC)cc(OC)c1C2=O` [Griseofulvin] displayed a glomerular separation of 0.952 ± 0.29. Also, the glomerular width in experiment [2] turned out to be 1 ± 0.023. The “fraction of imaged embryos annotated” value in experiment [3] came to 0.917. In experiment [4], the “pronephric angle neck segment” value is 0.947 ± 0.01.

For the compound `CN(C)CCOC(c1ccccc1)c1ccccc1` [Diphenhydramine hydrochloride], the glomerular separation in experiment [1] was 0.907 ± 0.28. Besides, the glomerular width in experiment [2] stood at 1.03 ± 0.0021. Also, the “fraction of imaged embryos annotated” value in experiment [3] came out at 0.75. Besides, the “pronephric angle neck segment” value in experiment [4] came to 0.942 ± 0.016.

In experiment [1], `CC(Cc1cccc(C(F)(F)F)c1)NCCOC(=O)c1ccccc1` (stereo unspecified) [Benfluorex] registered a glomerular separation of 0.843 ± 0.23. For the same compound, in experiment [2], the glomerular width is 1 ± 0.03. The “fraction of imaged embryos annotated” value in experiment [3] stood at 0.917. Also, the “pronephric angle neck segment” value in experiment [4] worked out at 1.04 ± 0.045.

Turning to `Cc1cccc(C)c1OCC(C)N` (stereo unspecified) [Mexiletine hydrochloride], the glomerular separation in experiment [1] stood at 0.9 ± 0.27. In experiment [2], the glomerular width worked out at 0.98 ± 0.033. In addition, the “fraction of imaged embryos annotated” value in experiment [3] came to 0.917. For the same compound, the “pronephric angle neck segment” value in experiment [4] was determined as 0.98 ± 0.041.

In experiment [1], `OC(CCCN1CCCCC1)(c1ccccc1)c1ccccc1` [Diphenidol hydrochloride] yielded a glomerular separation of 0.854 ± 0.23. This compound also showed a glomerular width in experiment [2] of 1.1 ± 0.11. Further, the “fraction of imaged embryos annotated” value in experiment [3] was determined as 0.833. In addition, the “pronephric angle neck segment” value in experiment [4] was found to be 1.06 ± 0.02.

As for `CCOC(=O)C1=C[C@]2(CC)CCCN3CCc4c(n1c1ccccc41)[C@@H]32` [Vinpocetine], in experiment [1], the glomerular separation came to 1.08 ± 0.2. In addition, in experiment [2], the glomerular width came out at 1.037 ± 0.0011. The “fraction of imaged embryos annotated” value in experiment [3] worked out at 0.909. Moreover, the “pronephric angle neck segment” value in experiment [4] came out at 1.05 ± 0.039.

Take `C[C@H](CS)C(=O)N1CCC[C@H]1C(=O)O` [Captopril]: in experiment [1], the glomerular separation turned out to be 1 ± 0.45. In experiment [2], the glomerular width was found to be 1.01 ± 0.042. Moreover, in experiment [3], the “fraction of imaged embryos annotated” value was determined as 1. In addition, the “pronephric angle neck segment” value in experiment [4] stood at 1.02 ± 0.09.

On to `CCOC(=O)NNc1nncc2ccccc12` [Todralazine hydrochloride], for which the glomerular separation in experiment [1] was found to be 0.937 ± 0.25. In experiment [2], this compound registered a glomerular width of 0.993 ± 0.06. In experiment [3], the “fraction of imaged embryos annotated” value worked out at 0.917. The “pronephric angle neck segment” value in experiment [4] amounted to 0.963 ± 0.031.

`Cc1onc(-c2ccccc2Cl)c1C(=O)N[C@@H]1C(=O)N2[C@@H]1SC(C)(C)[C@@H]2C(=O)O` [Cloxacillin sodium salt] registered a glomerular separation in experiment [1] of 1.06 ± 0.42. This compound returned a glomerular width in experiment [2] of 1.172 ± 0.0081. Further, the “fraction of imaged embryos annotated” value in experiment [3] is 0.833. In addition, the “pronephric angle neck segment” value in experiment [4] was 1 ± 0.035.

In experiment [1], `Nc1nc(N)c2nc(-c3ccccc3)c(N)nc2n1` [Triamterene] came in with a glomerular separation of 1.02 ± 0.42. The compound further had a glomerular width in experiment [2] of 0.902 ± 0.0063. Also, the “fraction of imaged embryos annotated” value in experiment [3] stood at 0.75. For the same compound, the “pronephric angle neck segment” value in experiment [4] amounted to 0.935 ± 0.046.

`O=C(O)CCC(=O)c1ccc(-c2ccccc2)cc1` [Fenbufen] gave a glomerular separation in experiment [1] of 6.73 ± 2.4. The compound also returned a glomerular width in experiment [2] of 0.729 ± 0.11. In experiment [3], the “fraction of imaged embryos annotated” value is 0.0909. Besides, the “pronephric angle neck segment” value in experiment [4] stood at 1.32 ± 0.18.

For `CCN[C@H]1C[C@H](C)S(=O)(=O)c2sc(S(N)(=O)=O)cc21` [Dorzolamide hydrochloride], the glomerular separation in experiment [1] was 1.08 ± 0.35. The glomerular width in experiment [2] was found to be 0.955 ± 0.029. The “fraction of imaged embryos annotated” value in experiment [3] was found to be 0.75. Also, the “pronephric angle neck segment” value in experiment [4] was found to be 1.024 ± 0.0028.

`CC(=O)[C@H]1CC[C@H]2[C@@H]3C=CC4=CC(=O)CC[C@@]4(C)[C@@H]3CC[C@]12C` [Dydrogesterone] registered a glomerular separation in experiment [1] of 1.29 ± 0.6. Besides, the glomerular width in experiment [2] stood at 1.04 ± 0.02. Also, the “fraction of imaged embryos annotated” value in experiment [3] was determined as 0.833. In addition, the “pronephric angle neck segment” value in experiment [4] amounted to 0.973 ± 0.012.

Turning to `C[C@]1(Cn2ccnn2)[C@H](C(=O)O)N2C(=O)C[C@H]2S1(=O)=O` [Tazobactam], in experiment [1], the glomerular separation was 0.923 ± 0.63. The same compound showed a glomerular width in experiment [2] of 1.07 ± 0.018. In addition, the “fraction of imaged embryos annotated” value in experiment [3] was 0.75. Moreover, the “pronephric angle neck segment” value in experiment [4] came to 0.985 ± 0.018.
